Data on 4 molecules can be found in PubChem BioAssay.

Each structure is given as a SMILES string. Calls of active or inactive are those of the source.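 The calls were made as follows, unless noted: active = compounds that lower survival of HCT116 colon cancer cells in the luminescence readout, no numeric limit stated; inactive = the rest.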

A short description of assay [1]: stimulators of insulin release from INS-1E, primary screen, cell-based, 5 mM glucose, NPC library (AID 1117329;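 active = compound raises insulin release from rat beta cells at 5 mM glucose, no numeric limit stated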). Particulars: rat INS-1E insulin secretion, at 10 µM, stronger effect = higher value.
Assay [2] is described as follows: growth inhibition of GSK3B-pretreated HCT116 cells – cell-based, CellTiter-Glo, 0.2 to 20 µM (AID 1117336;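 active = compounds lowering colon cancer cell viability after pretreatment blocking the GSK3B kinase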). Particulars: HCT116 viability after GSK3B inhibitor, at 20 µM, stronger effect = higher value. (In general: In ATP-based viability assays light output follows the ATP content of the culture.)
Assay [3] in a line: inhibition of endothelial tube formation, primary screen, imaging, VEGF stimulated, CD31 staining, tube area, NPC library (AID 1117340;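 active = compound that reduces growth-factor-driven endothelial tube area in a mixed cell culture, no cutoff stated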). Particulars: VEGF-stimulated ADSC/ECFC co-culture, at 10 µM, stronger effect = higher value.
The nature of assay [4]: glucagon-like peptide 1 release enhancers, primary assay, NCI-H716 cell line, NPC library (AID 1117341;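 active = compound raises GLP1 secretion from the human gut endocrine cells, with no numeric limit stated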). Particulars: NCI-H716 cells, at 10 µM, stronger effect = higher value.
Assay [5] in a line: HCT116 colon cancer cell growth inhibition, primary screen, CellTiter-Glo luminescence, NPC library (AID 1117342). Particulars: at 20 µM (top of the series).
Assay [6] can be described thus: CellTiter-Glo luminescent readout of SW480 viability loss, NPC library primary (AID 1117343;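 active = compounds that lower viability of the colon cancer cells in the luminescence readout, with no numeric limit stated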). Particulars: CellTiter-Glo luminescence; at 20 µM (top of the series).
Assay [7] is described as follows: decreased DLD-1 cellular survival, CellTiter-Glo luminescent readout, NPC compound collection, primary HTS (AID 1117346;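 active = compounds that lower survival of DLD-1 colon cancer cells in the luminescence readout, no cutoff given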). Particulars: DLD-1 viability, CellTiter-Glo luminescence; at 20 µM (top of the series).
Assay [8] concerns the target 6-phosphogluconate dehydrogenase, decarboxylating (Homo sapiens) (UniProt P52209). Description: 6PGD enzyme inhibitors, primary screen, biochemical, human, recombinant enzyme, NADPH absorbance (AID 1159550;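 active = at least 20% inhibition of 6-phosphogluconate dehydrogenase activity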). Particulars: recombinant 6PGD, NADPH absorbance 341 nm; at 10 µM; stronger effect = higher value.
Assay [9] in a line: differential killing of epithelial or mesenchymal cells, primary screen, imaging, PC-3E GFP, TEM4-18 mCherry, co-culture (AID 1345086;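 active = compounds killing one labelled cell type while sparing the other, by normalised counts and ratio limits, not self-fluorescent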;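 as to all read-outs here: cells exposed to compound for 72 h before imaging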;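 as to red/green cell ratio (normalised): normalised mesenchymal count divided by normalised epithelial count so high means epithelial killing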). Particulars: imaging cell counts, at 1 µM; for red/green cell ratio (normalised): actives lie on both sides, counts scaled to control wells, 1 = unselective.
[10] abbreviates: measured here: epithelial PC-3E GFP cell survival.
Where [11] appears, read: measured here: mesenchymal TEM4-18 mCherry cell survival.

Sequence of 6-phosphogluconate dehydrogenase, decarboxylating (Homo sapiens) (P52209 whole entry, looked up): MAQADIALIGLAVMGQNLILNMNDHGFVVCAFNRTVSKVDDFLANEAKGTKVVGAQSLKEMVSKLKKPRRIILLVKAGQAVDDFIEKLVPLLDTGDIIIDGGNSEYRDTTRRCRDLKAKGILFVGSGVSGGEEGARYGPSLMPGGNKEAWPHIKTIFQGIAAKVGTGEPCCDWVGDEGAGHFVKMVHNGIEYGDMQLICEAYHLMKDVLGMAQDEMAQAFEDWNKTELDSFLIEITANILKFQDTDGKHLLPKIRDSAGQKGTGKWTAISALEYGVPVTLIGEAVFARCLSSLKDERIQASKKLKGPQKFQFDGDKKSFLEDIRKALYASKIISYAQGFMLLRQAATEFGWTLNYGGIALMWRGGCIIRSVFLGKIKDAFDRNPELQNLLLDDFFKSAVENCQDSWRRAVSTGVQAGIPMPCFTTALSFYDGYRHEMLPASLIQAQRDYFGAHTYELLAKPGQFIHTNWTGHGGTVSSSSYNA

Consider `CC(=O)OCC1=C(C(=O)O)N2C(=O)[C@@H](NC(=O)Cc3cccs3)[C@H]2SC1`, for which the insulin secretion stimulation in assay [1] was 3.6% (inactive). Also, in [2], the viability decrease is 33.1% (inactive). Moreover, in [3], the tube area decrease is -3.9% (inactive). Also, the GLP1 secretion stimulation in assay [4] is 2.4% (inactive). For the same molecule, the inhibition of viability in [5] was 2.9% (inactive). Also, the viability decrease (inhibition) is -15.1% (inactive) in [6] and -1% (inactive) in assay [7]. Moreover, in [8], the inhibition is 4.29% (inactive). The red/green cell ratio (normalised) in [9] was 1.02 (inactive). In addition, the normalised cell number in assay [9] (setting [10]) came to 1.21; in assay [9] (setting [11]), 1.23.
As to `NC(=NCCCCCCN=C(N)/N=C(\N)Nc1ccc(Cl)cc1)/N=C(\N)Nc1ccc(Cl)cc1`, in [1], the insulin secretion stimulation was 36.6% (active). Also, in [2], the viability decrease was 120% (active). Also, the tube area decrease in assay [3] was 111% (active). The GLP1 secretion stimulation in assay [4] was 161% (active). Moreover, in assay [5], the inhibition of viability was 125% (active). The results for the viability decrease (inhibition) in assay [6] and in [7] were 166% (active) and 101% (active), respectively. Further, the inhibition in assay [8] was -5.13% (inactive). Moreover, the red/green cell ratio (normalised) in assay [9] was 1.05 (inactive). The normalised cell number in [9] (setting [10]) is 0.89; in [9] (setting [11]) it was 0.93.
Turning to `CCn1cc(C(=O)O)c(=O)c2cnc(N3CCNCC3)nc21`, the insulin secretion stimulation in assay [1] was 1.5% (inactive). Besides, the viability decrease in assay [2] is -23.1% (inactive). For the same molecule, the tube area decrease in [3] was 0.7% (inactive). Further, in assay [4], the GLP1 secretion stimulation was -1.8% (inactive). Besides, the inhibition of viability in assay [5] was -0.3% (inactive). In addition, the viability decrease (inhibition) is -4.5% (inactive) in assay [6] and -15.1% (inactive) in assay [7]. The inhibition in [8] is 6.84% (inactive). The red/green cell ratio (normalised) in [9] was 1.01 (inactive). The normalised cell number in assay [9] (setting [10]) was 0.76; in [9] (setting [11]) it was 0.77.
Turning to `CN1CCC(OC(c2ccccc2)c2ccccc2)CC1`, in assay [1], the insulin secretion stimulation is 6.2% (inactive). Moreover, the viability decrease in assay [2] is -31.3% (inactive). Further, the tube area decrease in assay [3] is 13.8% (inactive). Also, the GLP1 secretion stimulation in assay [4] was 4.2% (inactive). The inhibition of viability in assay [5] is 35.4% (inactive). Moreover, the viability decrease (inhibition) in [6] was 37.7% (inactive); in assay [7], -6.7% (inactive). For the same molecule, the inhibition in assay [8] is 10.6% (inactive). Also, in [9], the red/green cell ratio (normalised) was 1.14 (inactive). Further, the figures for the normalised cell number in assay [9] (setting [10]) and in assay [9] (setting [11]) were 1.05 and 1.2, respectively.

The inhibition is the change of the read-out against control, counted positive when it falls.
